Measurements reported in PubChem BioAssay AID1037 (National Center for Advancing Translational Sciences (NCATS), 2008).
The source made the active and inactive calls. Calls follow the shape of the full dose curve.

Assay: NSCLC 2 Cell Viability Secondary Assay for qHTS Assay for Epigenetic Modulators
Conditions: NSCLC 2 viability, MTS absorbance, 4 days
Text: NIH Molecular Libraries Screening Centers Network [MLSCN] NIH Chemical Genomics Center [NCGC] MLSCN Grant: 1 X01 MH079860-01 Assay Provider: Elisabeth D. Martinez, University of Texas SW Medical Center NCGC Assay Overview: This secondary assay characterizes selected actives identified in the qHTS of the Locus Derepression (LDR) assay (PubChem AID 597). The LDR assay detects the derepression of a GFP reporter that is stably integrated in a region of the genome of murine c127i mammary cells that is presumably silenced. Compounds that cause derepression of the locus to express GFP are identified by enumerating GFP positive cells using a laser-scanning microplate cytometer. Selected LDR actives were assayed for killing of NSCLC 2, a patient-derived nonsmall cell lung carcinoma line. Known epigenetic drugs, like histone deacetylase inhibitors, can block cancer cell growth. NSCLC 2 cell viability was measured using Cell Titer 96 AQueous One (Promega), an assay which detects the ability of metabolically active cells to reduce a tetrazolium salt substrate (MTS), into a soluble formazan product that can be measured by colorimetry.
NCGC Assay Protocol Summary NSCLC 2 cells were plated in 96-well flat bottom tissue culture dishes (Corning) and grown overnight at 37 C and 5% CO2, then treated with compounds, incubated 4 days, and assayed for viability using the Cell Titer 96 AQueous One kit (Promega) according to the manufacturer's protocol. Absorbance at 490 nm and 650 nm (reference) was measured by a Spectra Max (Molecular Devices). Data were normalized to the untreated control (100% viability). Each cell line was tested in one or two independent assays, each containing 4 or 8 replicates. For further details, see R.L. Johnson, W. Huang, A. Jadhav, C.P. Austin, J. Inglese, E.D. Martinez, A Quantitative High-Throughput Screen Identifies Potential Epigenetic Modulators of Gene Expression, Analytical Biochemistry (2007), doi: 10.1016/j.ab.2007.12.028

Row | SMILES | outcome | Potency
1 | O=C(CSc1cccc2cccnc12)NCc1ccccc1 | inactive | –
2 | O=Nc1ccc(O)c2ncccc12 | – | 1000 nM (active)
3 | CC(C)C(=O)NC(c1ccc(N(C)C)cc1)c1ccc2cccnc2c1O (stereo not drawn) | – | 200 nM (active)
4 | CC(C)C(=O)NC(c1ccco1)c1ccc2cccnc2c1O (stereo not drawn) | – | 800 nM (active)
5 | CC(/C=C/C(=O)NO)=C\[C@@H](C)C(=O)c1ccc(N(C)C)cc1 | – | 40 nM (active)
6 | O=C(CSc1cccc2cccnc12)N1CCCC1 | inactive | –
7 | CC(C)C(=O)NC(c1ccco1)c1cc([N+](=O)[O-])c2cccnc2c1O (stereo not drawn) | – | 6000 nM (active)
8 | CN1C(=S)SC(c2ccccc2)N(C)C1c1ccccc1 (stereo not drawn) | inactive | –
